Laboratory results as given in PubChem BioAssay (Tox21).
Several values for one entry are separate records, joined by “and”; a condition that tells them apart may be missing. Equal entries are not always repeated. Results filed as inconclusive are left out. A call without a number means that no potency is given here. Where a structure was tested more than once in an assay, its records may differ in their call. Activity calls are given as the source filed them. Calls follow the shape of the dose curve; as a rule, active = well fitted cell-killing curve with a large enough effect in the repeat runs; inconclusive = weak or mixed curves, or effect the other way; inactive = no such curve, though single readings can be large or run the other way.

assay: qHTS assay to identify small molecule antagonists of the retinoid-related orphan receptor gamma (ROR-gamma) signaling pathway - cell viability counter screen (AID 1159520); conditions: Tet-on RORgamma CHO cells viability, ATP luminescence, 16 h; series mostly up to 92.4 µM; also: nearly all actives have a fitted effect of over 50% in size
Text: U.S. Tox21 Program National Center for Advancing Translational Sciences [NCATS] NIH Chemical Genomics Center [NCGC] U.S. Environmental Protection Agency [EPA] National Institutes of Environmental Health Sciences [NIEHS] National Toxicology Program [NTP] U.S. Food and Drug Administration [FDA] Tox21 Assay Overview: Nuclear steroid hormone receptors are involved in many biological processes including inflammatory responses, cell proliferation, and apoptosis. Environmental factors or compounds disrupting these nuclear receptor pathways and gene expression may promote susceptibility to immunotoxicants and autoimmune diseases. One important group of these expression factors are the retinoid-related orphan receptors. To assess compounds that may interfere with the retinoid-related orphan receptor gamma (ROR-gamma) transcription factor, a cell-based luciferase assay was used. The CHO cell-based assay utilizes a TET-inducible ROR expression factor and ROR response element-LUC reporter gene. Reporter gene activity was induced using Doxycycline Hyclate and measured after 16 hr incubation. Tet-on ROR gamma CHO cells were used to screen against the Tox21 10K compound library for cytotoxicity by measuring the viability of the cells based on the quantitation of the ATP.
Tox21 Assay Protocol Summary: Tet-on ROR gamma CHO cells were dispensed at 1,000 cells in 4 uL of culture medium per well into white wall/solid bottom 1536-well plates using a Multidrop Combi (Thermo Scientific, Waltham, MA) dispenser. Following incubation at 37 C and 5% CO2 for 4 hr, 23 nL of compounds dissolved in DMSO, positive controls or DMSO only were transferred by a Pintool station (Kalypsys, San Diego, CA) and after 2 hr incubation at 37 C, one ul of 1 uM (final concentration) of Doxycycline Hyclate was added to all the wells by using a Flying Reagent Dispenser (FRD) (Aurora Discovery, San Diego, CA). After 16 hr incubation at 37 C and 5% CO2, 5 uL of CellTiter-Glo reagent (Promega Corporation, Madison, WI) was added to each assay plate using FRD. After 30 min incubation at room temperature, luminescence was quantified on a ViewLux plate reader (Perkin Elmer, Waltham, MA).
Potency is read from the fitted curve at half-maximal effect.

Row | Structure (SMILES) | Potency
1 | OCCOc1ccccc1 | inactive
2 | O=P1(N(CCCl)CCCl)NCCCO1 (stereo not given) | inactive
3 | C[N+](C)(C)Cc1ccccc1 | inactive
4 | O=C(O)C(Cl)(Cl)Cl | inactive
5 | O=S(=O)(O)O | inactive
6 | CCCCCC[n+]1ccccc1 | inactive
7 | CCC[N+]1(C)CCCC1 | inactive
8 | CCCC[N+]1(C)CCCC1 | inactive
9 | CC(=O)[O][Hg][c]1ccccc1 | 304 nM (active) and 969 nM (active) and 422 nM (active)
10 | CCOP(=S)(OCC)Oc1ccc2c(C)c(Cl)c(=O)oc2c1 | inactive
11 | CC(=O)O | inactive
12 | Nc1ccc(-c2ccc(N)c(Cl)c2)cc1Cl | inactive and 48.6 µM (active)
13 | CCCC[n+]1cccc(C)c1 | inactive
14 | CCn1cc[n+](C)c1C | inactive
15 | COc1ccc(N)cc1 | inactive
16 | CCCC[N+]1(C)CCCCC1 | inactive
17 | COP(=O)(OC)C(O)C(Cl)(Cl)Cl (stereo not given) | inactive
18 | Cc1cc(Cl)ccc1OCC(=O)O | inactive
19 | CC(Cl)(Cl)C(=O)O | inactive
20 | O=C(O)c1ccccc1O | inactive

Row | Structure (SMILES) | Potency
21 | Oc1cccc2cccnc12 | 3.44 µM (active) and inactive
22 | O=C(O)C(Cl)Cl | inactive
23 | O=[N+]([O-])c1ccccc1O | inactive
24 | CC[N+]1(C)CCCC1 | inactive
25 | CNC | inactive
26 | CCCC[n+]1ccccc1C | inactive
27 | CCCCCCn1cc[n+](C)c1 | inactive
28 | COCC(=O)N(c1c(C)cccc1C)C(C)C(=O)OC (stereo not given) | inactive
29 | CCCCn1cc[n+](C)c1 | inactive
30 | N#CS | inactive
31 | CCCCCCCCCCCCCCCCn1cc[n+](C)c1 | inactive and 61.7 µM (active) and 30.7 µM (active)
32 | O=C(O)COc1ccc(Cl)cc1Cl | inactive
33 | CCNc1nc(Cl)nc(NCC)n1 | inactive
34 | CC[n+]1ccccc1 | inactive
35 | Cc1cc(-c2ccc(N)c(C)c2)ccc1N | inactive
36 | COP(=O)(OC)OC=C(Cl)Cl | inactive
37 | C[C@]12CCC(=O)C=C1CC[C@@H]1[C@@H]2CC[C@]2(C)C(=O)CC[C@@H]12 | inactive
38 | CCCCCCCCCCCC(=O)O | inactive
39 | CCCCCCCCCCCCOS(=O)(=O)O | inactive
40 | CN(C)[C@@H]1C(=O)C(C(N)=O)=C(O)[C@@]2(O)C(=O)C3=C(O)c4c(O)cccc4[C@@](C)(O)[C@H]3[C@H](O)[C@@H]12 | inactive
